Bioassay records: PubChem BioAssay, National Center for Advancing Translational Sciences (NCATS)
KB-V1 MDR tox: qHTS assay for MDR1-selective chemotherapeutics: Primary screen using the drug-selected MDR subline cells KB-V1 | KB-V1 MDR cells viability, CellTiter-Glo, 72 h | Potency, µM (highest dose often 46.1 µM), usual class: cytotoxic | hit rate 3.4% among 400,000 | AID 1347076, 2019; note: nearly all actives have a fitted effect of over 60% in size
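Following 72 h at 37 degrees C with compound, KB-V1 cell viability was read by CellTiter-Glo luminescence, medium being phenol-red-free DMEM plus 10% FBS; concentration-response parameters came from normalized, curve-fitted qHTS data.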
HT1080NT lethal: qHTS for induction of synthetic lethality in tumor cells producing 2HG: qHTS for the HT-1080-NT fibrosarcoma cell line; Potency, µM (series often up to 46.1 µM), for the others: top-dose activity, negative = less viability, most hits filed as cytotoxic; AID 686970, 2013; hit rate 1.6% among 360,000; HT-1080-NT fibrosarcoma viability, CellTiter-Glo ATP luminescence, 48 h;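 note: NT is the 2HG producing partner of a matched IDH1 knockdown line; 0% = DMSO-treated cells and -100% = media-only wells without cells; nearly all actives have a fitted effect of over 55% in size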
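HT-1080-NT fibrosarcoma cells (2HG-overproducing), 750 cells/well in RPMI with 5% FBS, dosed after 2 h and incubated 48 h at 37C. CellTiter-Glo luminescence normalized to DMSO and no-cell wells; concentration-response curves fitted and classed.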
HT1080 IDH1KD tx: qHTS for induction of synthetic lethality in tumor cells producing 2HG: qHTS for the HT-1080-IDH1KD cell line. Potency, µM (highest dose often 46.1 µM), without a hit: at the top dose activity, negative = toxicity, hits mostly cytotoxic. hit rate 2% among 360,000. AID 686971, 2013. HT-1080 IDH1 knockdown viability, ATP luminescence, 48 h;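 note: 0% = DMSO wells and -100% = cell-free medium wells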
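After a 2 h attachment period, IDH1KD HT-1080 cells took pin-transferred compound for 48 h at 37 °C; ATP-based luminescence after 10 min room-temperature reagent incubation reported viability.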
KB-3-1 cytotox: qHTS assay for MDR1-selective chemotherapeutics: Primary screen using the parental adenocarcinoma cell KB-3-1; KB-3-1 viability, CellTiter-Glo ATP luminescence, 72 h; Potency, µM (titrated, usually from 46.1 µM), most hits filed as cytotoxic; hit rate 1.4% among 400,000; AID 1347075, 2019; note: nearly all actives have a fitted effect of over 60% in size
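Cytotoxicity measured as CellTiter-Glo luminescence after 72 h at 37 C. Compound titrations were pinned onto drug-naive KB-3-1 parental adenocarcinoma cells grown in DMEM with 10% FBS, and normalized data fitted to concentration-response curves.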
TDP1 cell noCPT: qHTS for Inhibitors of human tyrosyl-DNA phosphodiesterase 1 (TDP1): qHTS in cells in absence of CPT. Potency, µM (doses to about 46.2 µM), for the others: top-dose activity change, negative = growth inhibition, actives largely listed as inhibitors. DT40 Tdp1-/- hTDP1 cells, no CPT, ATP luminescence, 48 h. AID 686978, 2013. hit rate 15% among 420,000; note: nearly all actives have a fitted effect of over 55% in size
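Camptothecin absent (DMSO only). Human TDP1-complemented DT40 knockout cells, 400 cells/well, 37 °C for minimum 48 hr; ATP measured via CellTiter-Glo, 30 min dark incubation, luminescence.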
TDP1 cell CPT: qHTS for Inhibitors of human tyrosyl-DNA phosphodiesterase 1 (TDP1): qHTS in cells in presence of CPT. AID 686979, 2013. chicken DT40 Tdp1-/-;hTDP1 cells + 20 nM CPT, ATP luminescence, 48 h. Potency, µM (doses to about 46.2 µM), for the others: top-dose activity change, negative = growth inhibition, most hits filed as inhibitors. hit rate 12% among 420,000; note: nearly all actives have a fitted effect of over 55% in size
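Chicken DT40 Tdp1-/- cells complemented with human TDP1, 400 cells/well, exposed to compounds plus 20 nM camptothecin for at least 48 h at 37 C; viability read as ATP content by CellTiter-Glo luminescence.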
Starred values were filed as active, the others as inactive; i = inactive; ? = inconclusive; . = not tested or not shown; [ ] = remark or other dose. Sampled rows, rich in hits. Any-hit rate of the full collection: about 19%. Calls come from the whole dose curve; as a rule, active = well fitted curve in the direction sought with a large enough effect; inconclusive = small, poorly fitted or top-dose-only effect, or another doubt; inactive = no such curve, though single readings can be large; an effect the other way counts as inactive or inconclusive. Unless noted, % is set by controls: 0 for no effect and ±100 for the full control effect; potency is the fitted concentration of half-maximal effect.

SMILES	KB-V1 MDR tox	HT1080NT lethal	HT1080 IDH1KD tx	KB-3-1 cytotox	TDP1 cell noCPT	TDP1 cell CPT
CC1(C(=O)NC2CCN(Cc3ccccc3)CC2)CCN1CCc1ccccc1 (stereo not given)	i	-7.4%	-11.5%	i	?	29.1µM*
COc1ccc(C2/C=C\CN(S(=O)(=O)/C=C/c3ccccc3)[C@H](Cc3ccccc3)C(=O)N2Cc2ccc(F)cc2)cc1 (stereo not given in full)	i	2.1%	0.8%	i	?	?
COc1ccc(/C(C)=N/NC(=S)NCCc2ccccc2)cc1	i	5.0%	0.1%	i	?	?
COc1cc(C(F)(F)F)c(C(=O)N(C)Cc2cccc(Cl)c2)cn1	i	-10.2%	-13.0%	i	?	-22.3%
COc1cc(NC(=O)C2CCN(c3cnccn3)CC2)cc(OC)c1OC	i	2.4%	2.0%	i	3.4%	-16.5%
O=C(NC(Cc1cn(Cc2ccccc2)cn1)C(=O)O)OCC1c2ccccc2-c2ccccc21 (stereo not given)	i	10.4%	17.4%	i	13µM*	14.6µM*
Cc1cnc(NC(=O)Cc2ccc(S(=O)(=O)N3CCOCC3)s2)s1	23.1µM*	9.7%	19.1%	i	?	2.6%
O=C(CCCCCN1C(=O)c2ccccc2C1=O)Nc1ccccc1	i	6.0%	9.0%	i	-22.4%	1.7%
Cc1nn(CCC(=O)Nc2ccc(Cl)cc2)c(C)c1S(=O)(=O)N1CCCCC1	.	.	.	.	14.6µM*	20.6µM*
CCOC(=O)C1(C)CCN1C(=O)c1cc(-c2ccc(Cl)cc2)oc1C (stereo not given)	i	-24.2%	?	i	5.17µM*	18.4µM*
CC(C)NC(=O)c1ccc(COc2cc(Cl)ccc2Cl)o1	i	?	-21.0%	i	20.6µM*	-29.6%
CCc1nc2c(OCc3ccc(OC(F)F)cc3)cccn2c1N(C)C(=O)c1cccs1	i	-15.8%	-18.3%	i	16.4µM*	20.6µM*
CCOc1ccc(NC(=O)CCSc2nc3c(c(CC)c2C#N)C(=O)CC(C)(C)C3)cc1	i	-10.0%	-6.7%	i	20.6µM*	?
CC(=O)C1=CCC(c2ccccc2)N(S(=O)(=O)c2ccccc2)C1 (stereo not given)	i	1.1%	0.2%	i	18.4µM*	29.1µM*
O=C1CCc2cc(S(=O)(=O)Nc3ccc(F)c(Cl)c3)ccc2N1	i	.	.	i	.	.
CCOc1ccc(NC(=O)N(Cc2ccc(C)cc2)Cc2ccccn2)cc1	i	5.8%	6.9%	i	?	-5.7%
CCC(C)NC(=O)C1CCC(CNS(=O)(=O)c2ccc3c(c2)CC(C)N3C(=O)C2CC2)CC1 (stereo not given)	i	-3.5%	-6.0%	i	?	?
O=C(N/N=C/c1ccc(F)cc1)c1cccc(NC(=O)c2ccccc2Cl)c1	i	-11.0%	-27.5%	i	?	?
COc1ccc(-c2cc(C(F)(F)F)n3ncc(C(=O)NCc4ccco4)c3n2)cc1	i	0.7%	0.4%	i	?	-16.8%
Cn1nnnc1SCC(=O)Nc1ncc(Cl)cc1Cl	i	7.3%	6.6%	i	-6.0%	7.5%
O=C(Nc1cccc(F)c1)c1cnc2sc(N3CCCC3)nn2c1=O	.	.	.	.	3.26µM*	2.31µM*
